This excerpt belongs to a sample that is enriched for hits.
Cycloheximide cs: counter-screen for Shiga toxin inhibitors: cycloheximide protein synthesis inhibition. cell reporter, cycloheximide protein synthesis inhibition counterscreen. AID 2314. max response, %. 300,000 compounds, 12% hits; in the data active = max response mostly above about 13%, no sharp cut-off; inactive = mostly below about 14%; note: read at 38.3 µM for the half of the compounds with a filed dose; 0% is about no effect
VACV Venus inh: inhibitors of vaccinia virus (Venus reporter); Potency, µM (series often up to 36.5 µM), inactives show at the top dose activity change, negative = inhibition, hits mostly inhibitors; AID 720580; 330,000 compounds, 0.46% hits; Vaccinia virus Venus reporter expression, fluorescence; calls by dose curve; tested in A549 cells; note: potency is the fitted concentration of half-maximal effect; % is set by controls: 0 for no effect and ±100 for the full control effect; nearly all actives have a fitted effect of over 30% in size
Shiga toxin inh: inhibitors of Shiga toxin in Vero cells; Vero cells, Shiga toxin protein synthesis inhibition reporter; inhibition, % at 38.7 µM; AID 2315; 290,000 compounds, 9.2% hits; in the data active = inhibition mostly above about 28%, no sharp cut-off; inactive = mostly below about 43%; note: 0% is about no effect
VACV mCherry inh: vaccinia inhibition (mCherry reporter) | 310,000 compounds, 0.63% hits | AID 720579 | Potency, µM (series often up to 36.5 µM), without a hit: at the highest dose activity change, negative = inhibition, hits mostly inhibitors | Vaccinia virus mCherry reporter infection, fluorescence; calls by dose curve; tested in A549 cells; note: potency is the fitted concentration of half-maximal effect; % is set by controls: 0 for no effect and ±100 for the full control effect; nearly all actives have a fitted effect of over 35% in size
Lassa entry inh: blocks Lassa virus binding to or entry into cells; Lassa virus pseudotype entry inhibition, cell reporter; Potency, µM (highest dose often 37.9 µM), for the others: at the top dose activity change, negative = inhibition, hits mostly inhibitors; 300,000 compounds, 1.2% hits; AID 540256; calls by dose curve; tested in HEK293 cells; note: potency is the fitted concentration of half-maximal effect; % is set by controls: 0 for no effect and ±100 for the full control effect; nearly all actives have a fitted effect of over 50% in size
Marburg entry inh: Marburg virus entry inhibition; Marburg virus pseudotyped entry inhibition, cell reporter; Potency, µM (titrated, usually from 37.8 µM), for the others: at the top dose activity change, negative = inhibition, actives largely listed as inhibitors; 300,000 compounds, 1.8% hits; calls by dose curve; tested in HEK293 cells; note: potency is the fitted concentration of half-maximal effect; % is set by controls: 0 for no effect and ±100 for the full control effect
Active calls of the source: *; i = inactive; ? = inconclusive; . = no result given; + = active, no number; [ ] = another dose, or the depositor's remark.

SMILES	Cycloheximide cs	VACV Venus inh	Shiga toxin inh	VACV mCherry inh	Lassa entry inh	Marburg entry inh
O=C(Nc1cccc([N+](=O)[O-])c1)C(=O)N1CCCCC1	43.0*	-10.4%	69.4*	i	.	.
COc1ccc(OC)c(C(=O)c2coc3ccc(OC(C)=O)cc23)c1	25.2	-29.7%	37.8*	-28.8%	11.2µM*	?
COc1ccc(C2CC(=O)c3cc(-c4nc(-c5cccc([N+](=O)[O-])c5)cs4)c(=O)n(-c4ccccc4N)c3C2)cc1 (stereo not drawn)	.	13.0%	.	16.7%	?	6.2%[46.1 µM]
CC1CCCCN1CC(O)COc1ccc(OCC(O)CN2CCCCC2C)cc1 (stereo not drawn)	-3.1	-5.7%	.	-24.4%	-28.8%	?
O=C(CSc1ncccn1)NC(=O)Cc1ccccc1	.	-1.8%	.	-12.9%	0.1%	12.4%
COc1ccc(NC(=O)CSc2nc3ccccc3n2Cc2cccc(OC)c2)cc1	.	-2.3%[7.34 µM]	.	-8.1%[7.34 µM]	-1.8%[46.1 µM]	.
Cn1c(NC(=O)CCC2CCCCC2)cc(=O)n(C)c1=O	71.3*	-8.1%	113.2*	-17.4%	.	.
O=C(NC1=C(Nc2ccc(F)cc2)C(=O)c2ccccc2C1=O)c1ccc(Cl)cc1	16.2*	?	+	?	?	14.2%
COc1cnc(-c2ccccc2)nc1Oc1ccc(Cl)cc1C	-1.6	.	-6.7	.	.	.
Cc1cc(CSCc2ccc(Cl)cc2)no1	23.1*	.	24.1	.	.	.
COC(=O)c1ccc(NC(=O)c2ccccc2SC)cc1	27.3*	.	46.2*	.	?	25.4%
CCc1ccc(C(=O)O)cc1	0.9	-6.6%	9.2	i	11.3%	-2.0%
CCOCC(=O)Nc1cc(C(=O)Nc2ccc(F)cc2)ccc1Cl	28.6*	.	32.8*	.	.	.
Cc1ccc(S(=O)(=O)NCCc2nnc3ccc(SCC(=O)Nc4ccc(F)cc4F)nn23)cc1	.	-15.3%	.	-7.0%	-1.2%[46.1 µM]	.
CC(C)(C)OC(=O)n1cc(/C=N/NC(=O)c2ccco2)c2ccccc21	37.4*	-6.8%	68.4*	-11.3%	-18.7%[46.1 µM]	-2.0%[46.1 µM]
CC(=O)c1ccc(Nc2cc(C)nc3c(C)cccc23)cc1	0.3	.	0.4	.	.	.
O=C(Nc1ccccc1C(=O)Nc1nnc(C(F)(F)F)s1)c1ccccc1	-2.1	?	-1.4	?	10µM*	3.98µM*
CC(=O)Nc1ccc2oc(-c3ccccc3)nc2c1	40.8*	.	93.0*	.	.	.
Cc1cc(NCCCn2ccnc2)n2nc(-c3ccc(Cl)cc3)cc2n1	20.2*	-6.2%	57.1	-21.1%	11.4%	-15.5%
CC(C)CC(=O)Nc1ccc(C(=O)Nc2cccc(O)c2)cc1	32.3*	-19.0%	73.5*	-4.6%	28.2%[46.1 µM]	?
C/C(=N\NC(=O)COc1ccccc1-c1ccccc1)c1cccnc1	-5.2	-7.0%	-5.3	-1.4%	?	?
CO[C@@H]1c2cc(F)ccc2C(=CCCOC(=O)CC=Cc2ccccc2)[C@H]1C	.	.	.	.	.	-24.4%[14.2 µM]
Cc1cc(C)c2c(c1)CC(C)(C)CC2=O	.	-16.7%	.	-10.5%	?	2.0%
CCCN1CNc2c(c(=O)[nH]c(=S)n2CCCc2ccccc2)C1	.	-11.8%	.	-0.3%	.	.
COc1ccc(NC2=C(Cl)C(=O)N(CCc3ccccc3)C2=O)cc1	26.0*	.	53.0	.	15.7%	13.4%
SMILES	Cycloheximide cs	VACV Venus inh	Shiga toxin inh	VACV mCherry inh	Lassa entry inh	Marburg entry inh
Cc1ccc(CN2CCN(/N=C/c3ccc(Cl)c([N+](=O)[O-])c3)CC2)cc1	-3.5	6.0%	28.3	-6.5%	0.1%[46.1 µM]	?
Cc1cc2n(n1)SC(Nc1ccccc1)N2 (stereo not drawn)	31.7*	-12.8%	143.2	-13.6%[1.46 µM]	6.0%	7.5%
COc1ccc(-c2cc(-c3ccc(F)cc3)nc3c2COc2ccc(F)cc2-3)cc1	.	3.7%	.	5.1%	-1.9%[46.1 µM]	?
O=C1/C(=C/c2ccncc2)CCC/C1=C\c1ccncc1	-7.4	11.2µM*	-20.5	10µM*	.	.
COc1ccc(C(=O)Nc2cc(C(C)=O)c(/C=C/N(C)C)oc2=O)cc1	12.3	-2.9%	41.3	i	?	1.9%
O=C(Cc1cccc(NC(=O)C2CCN(C(=O)C3CCCC3)CC2)c1)Nc1cccc(C(=O)N2CCCCC2)c1	.	-12.4%	.	-19.6%	.	.
O=C(C[n+]1cccc(CNC(=O)c2ccc(OC(F)F)cc2)c1)Nc1ccc(SC(F)F)cc1	2.5	-11.6%	9.4	-24.8%	0.0%	?
Nc1cccc(C(=O)OCC(=O)c2ccccc2)c1	44.1*	2.4%	+	i	5.4%	?
Oc1ccc(N=C/C=C/c2cccc(Br)c2)cc1-c1nc2ccccc2s1	32.5*	-5.7%	12.6	2.0%	?	?
COc1ccc(-n2ncc3c(NCc4cccnc4)ncnc32)cc1	52.2*	.	85.9*	.	.	.
Cc1ccc(NC(=O)c2sc3ccccc3c2Cl)cc1	.	-18.5%	.	-16.4%	20.9%[46.1 µM]	.
Cc1ccc(-c2cn(-c3ccccc3)c(=S)[nH]2)cc1C	63.9*	3.3%	113.3*	?	?	?
CCc1ccc(NC(=O)CN(c2ccc(Cl)cc2)S(=O)(=O)c2ccsc2C(=O)OC)cc1	.	-10.1%	.	-14.4%	?	.
O=C(NCc1ccccc1)c1ccc(OC2CSC2)cc1	11.9*	.	15.5	.	-2.2%	?
CCOC(=O)c1[nH]c(C)c(C(=O)Nc2ccccc2F)c1C	25.0*	-21.0%	59.7*	?	?	0.5%
CCC1CCCCN1C(=O)c1ccc2nc(Cc3ccc(OC)cc3)oc2c1 (stereo not drawn)	35.5*	.	77.5*	.	.	.
O=C(Nc1ccc(F)cc1F)N1CCCC(c2nc(-c3ccc(F)cc3)no2)C1 (stereo not drawn)	22.6*	.	41.1	.	14.9%	-19.5%
Cc1ccc(NC(=O)c2cc3c(s2)CCCC3)cc1	54.0*	-12.9%	103.6*	4.2%	?	15.4%[46.1 µM]
NS(=O)(=O)c1cnccc1Nc1ccc(Cl)cc1	-1.8	-15.5%	11.2	-4.6%	7.8%	-5.7%
CC(=O)Nc1ccc(SCc2c(C)noc2C)cc1	-2.6	.	-5.0	.	.	.
CCOC(=O)C1CCCCN1Cc1ccc(-c2ccccc2)cc1 (stereo not drawn)	2.8	-12.1%	4.7	-2.6%	-26.9%[46.1 µM]	?
O=C(Nc1ccno1)Nc1ccc(Cl)cc1Cl	10.7*	?	5.8	-20.3%	-6.9%	-4.5%
Cc1ccc(N2C(=O)c3ccc(N)cc3C2=O)cc1	29.8*	?	66.7*	?	4.4%	?
O=C(COC(=O)c1cccs1)NCCCc1ccccc1	12.4	-7.5%	23.5	i	12.4%	4.1%[46.1 µM]
CS(=O)(=O)N1CCc2cc(NC(=O)c3ccc(Cl)cc3Cl)ccc21	20.6*	-12.1%	43.6	i	?	?
COc1ccc(-c2cc3c(=O)n(CC(=O)NCCCN4CCN(Cc5ccccc5)CC4)ncn3n2)cc1	28.2*	.	31.2	.	.	.
Cc1cc(C(=O)Nc2ccc(S(=O)(=O)N3CCCC3)cc2)cs1	7.0	.	21.6	.	-23.1%	-26.0%

Source: PubChem BioAssay (National Center for Advancing Translational Sciences (NCATS))
